Inconclusive results are not listed. The source made the active and inactive calls. Calls come from the whole dose curve; as a rule, active = well fitted inhibition curve with a large enough effect; inconclusive = small, poorly fitted or top-dose-only effect; inactive = flat fitted curve, though single readings scatter. Non-standard residues stand in square brackets, D forms with d. Residues, ends and D or L forms follow the SMILES beside them. *: point of attachment. Dolaproine = CO[C@@H]([C@@H]1CCCN1)[C@@H](C)C(=O)O; Dil = CC[C@H](C)[C@H](NC)[C@@H](CC(=O)O)OC; NMe2Val = CC(C)[C@@H](C(=O)*)N(C)C

Among the data in PubChem BioAssay AID2061321 (National Center for Advancing Translational Sciences (NCATS), 2025) are Potency values, retold here.

This assay in a line: Identification of antibody-drug conjugate (ADC) payloads which are substrates of ATP-binding cassette drug efflux transporters: ABCG2-H460 cell line. The settings on record: H460 MX20 (ABCG2) viability, CellTiter-Glo, 48 h. The text has this:
Antibody-drug conjugates (ADCs) feature an antibody recognizing a specific protein joined to a potent toxic payload. Numerous antibody-drug conjugates have received FDA approval; however, clinical resistance arises. Resistance mechanisms include decreased expression or mutation of the antibody target, impaired payload release, or increased expression of ATP-binding cassette (ABC) efflux transporters associated with multidrug resistance. We therefore sought to characterize the interaction of ABC multidrug transporters with ADC payloads. We performed a high-throughput screen with 27 common ADC payloads using cells lines expressing ABC transporters P-glycoprotein (P-gp, encoded by ABCB1) or ABCG2 (encoded by ABCG2). Confirmatory assays were also performed using cells transfected to express P-gp, ABCG2, or MRP1 (encoded by ABCC1). Several commonly used ADC payloads were substrates of P-gp, including calicheamicin gamma1, monomethyl auristatin E, DM1, and DM4. All the pyrrolobenzodiazepines tested - SJG136, SGD-1882, SG2057, and SG3199 - were substrates of P-gp, ABCG2, and MRP1. […] These findings highlight the risk of transporter-mediated resistance with certain ADC payloads and underscore the importance of selecting payloads that evade ABC transporter recognition in future ADC development.
HEK-293 cells were transfected with empty vector (pcDNA) or vector containing the human ABCB1 (MDR-19), ABCG2 (R-5), or ABCC1 gene (MRP1) and were maintained in EMEM with 2 mg/mL G418 added to maintain transporter expression. The HeLa derivative KB-3-1 and the P-gp overexpressing KB-8-5-11 subline were maintained in DMEM; KB-8-5-11 additionally received 100 ng/mL colchicine. H460 parental cells were obtained from the Division of Cancer Treatment and Diagnosis Tumor Repository, National Cancer Institute at Frederick, MD and were cultured in RPMI. The ABCG2 expressing subline H460 MX20 was generated by selecting H460 cells in 20 nM mitoxantrone. Media in all cases was supplemented with 10% FBS and 1% penicillin-streptomycin. We explored 27 common ADC payloads, in two orthogonal, paired cell line sets-a drug selected and transfected set for each transporter--to identify substrates of the ABC transporters P-gp and ABCG2. Compounds were sourced from Levena Biopharma (San Diego, CA), Selleck Chem (Houston, TX), ChemieTek (Indianapolis, IN), or Microsource Discovery Systems (Gaylordsville, CT). Screening was performed as previously described. Briefly, cells were plated at a density of 500 cells/well in 1536 well plates with compounds added using a 1536-head pin tool (Kalypsys, San Diego CA). Cells were incubated with cytotoxic drugs and processed with CellTiter Glo reagent (Promega, Madison, WI) to determine viability after 48 hours. P-gp substrates were identified by comparing compound activity between paired sets of low-expressing (sensitive) and over-expressing (resistant) cell lines.
As to `CC[C@H](C)[C@@H]([C@@H](CC(=O)N1CCC[C@H]1[C@H](OC)[C@@H](C)C(=O)N[C@@H](Cc1ccccc1)C(=O)O)OC)N(C)C(=O)[C@@H](NC(=O)[C@H](C(C)C)N(C)C)C(C)C` (NMe2Val-V[Dil][Dolaproine]F-OH), the Potency was 42.3 nM (active).
`CC[C@H](C)[C@@H]([C@@H](CC(=O)N1CCC[C@H]1[C@H](OC)[C@@H](C)C(=O)N[C@H](C)[C@@H](O)c1ccccc1)OC)N(C)C(=O)[C@@H](NC(=O)[C@H](C(C)C)N(C)C)C(C)C`: the Potency was 1.3 nM (active).
Turning to `CC[C@H](C)[C@@H]1NC(=O)CNC(=O)[C@H]2Cc3c([nH]c4cc(O)ccc34)S(=O)C[C@H](NC(=O)CNC1=O)C(=O)N[C@@H](CC(N)=O)C(=O)N1C[C@H](O)C[C@H]1C(=O)N[C@@H]([C@@H](C)[C@@H](O)CO)C(=O)N2` (stereo partly specified), the Potency was 948 nM (active).
Take `COc1cc2cc(C(=O)N3C[C@@H](CCl)c4c3cc(O)c3ccccc43)[nH]c2c(OC)c1OC`: the Potency is 1.1 nM (active).
Turning to `COc1cccc2c1C(=O)c1c(O)c3c(c(O)c1C2=O)C[C@@](O)(C(=O)CO)CC3OC1CC(N2CCOC(OC)C2)C(O)C(C)O1` (stereo partly specified), the Potency was 3 nM (active).
Consider `CC[C@@]1(O)C(=O)OCc2c1cc1n(c2=O)Cc2cc3ccccc3nc2-1`, for which the Potency was 9.5 nM (active).
